# Counter-ions that a name gives are not always drawn. ± gives the standard deviation of the averaged measurements.
# System: Danio rerio Tg(wt1b:EGFP) embryo, pronephros
# Test: pronephric angle neck segment to proximal convoluted tubule (mean of left and right), fold change vs DMSO control; higher = larger pronephric angle
# Conditions: 25 µM; exposure: 24-48 hpf
# In short: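 Every feature is expressed as a fold change relative to the averaged DMSO-treated embryos of the same day. The exposure ran from 24 to 48 hpf at 28.5°C, with dechorionated Tg(wt1b:EGFP) zebrafish embryos in HEPES-buffered E3 containing 0.003% PTU, 0.5% DMSO and 25 μM compound. Dorsal pronephros images taken in agarose-filled 96-well plates were reduced to maximum projections, on which 16 reference points were set by hand in Fiji for a macro to compute distances and angles. Values more than 2 SD from the feature mean were not used.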
row,Structure (SMILES),pronephric angle neck segment
1,Fc1ccc([C@@H]2CCNC[C@H]2COc2ccc3c(c2)OCO3)cc1 [Paroxetine Hydrochloride],0.9885 ± 0.0011
2,O=C(O)CCC(=O)Nc1ccc(S(=O)(=O)Nc2nccs2)cc1 [Succinylsulfathiazole],0.997 ± 0.029
3,CCOc1ccc2ccccc2c1C(=O)N[C@@H]1C(=O)N2[C@@H]1SC(C)(C)[C@@H]2C(=O)O [Nafcillin sodium salt monohydrate],1.041 ± 0.0022
4,Nc1ncn(C2OC(CO)C(O)C2O)c(=O)n1 (centres undefined) [Azacytidine-5],1.02 ± 0.031

# From the supplement of paper PMC7366291
